From publication PMC8222333, “AsCas12a ultra nuclease facilitates the rapid generation of therapeutic cell medicines”

Columns and labels:
Assay in all cases: Spec-seq (native PAGE EMSA with sequencing of bound and unbound); 25 mM Tris-HCl pH 7.4, 150 mM KCl, 5 mM MgCl2, 10% glycerol, 1 mM DTT, 40 ng/uL salmon sperm DNA; 400 nM Cas12a, 480 nM crRNA, 50 nM library, 37 C 1 h; native PAGE at room temperature; high values mean tight binding
Settings in all cases: protein: recombinant
dAsCas12a Ultra = dAsCas12a Ultra (Acidaminococcus sp., UniProt U2UMQ6 1-1307, M537R;F870L;D908A;E993A;D1235A)
dAsCas12a E174R = dAsCas12a E174R (Acidaminococcus sp., UniProt U2UMQ6 1-1307, E174R;D908A;E993A;D1235A);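 further: relative affinity from the bound to unbound sequence frequency ratio in Spec-seq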
dAsCas12a S542R = dAsCas12a S542R (Acidaminococcus sp., UniProt U2UMQ6 1-1307, S542R;D908A;E993A;D1235A);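 further: relative affinity from the bound to unbound sequence frequency ratio in Spec-seq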
d-enCas12a = d-enCas12a (Acidaminococcus sp., UniProt U2UMQ6 1-1307, E174R;S542R;K548R;D908A;E993A;D1235A)
d-enCas12a-Ultra = d-enCas12a-Ultra (Acidaminococcus sp., UniProt U2UMQ6 1-1307, E174R;S542R;K548R;M537R;F870L;D908A;E993A;D1235A);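 further: relative affinity from the bound to unbound sequence frequency ratio in Spec-seq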

Binder	binding signal (dAsCas12a Ultra)	binding signal (dAsCas12a E174R)	binding signal (dAsCas12a S542R)	binding signal (d-enCas12a)	binding signal (d-enCas12a-Ultra)
GATA (dsDNA) DNA 1: GCTATCTAGTGCTCAGTACGCACTGGATAAGGAAACTTCTGGCAGGACCAGGTCATGAGATCGGAAGAGCACACGTCTGAACTCCAGTCA DNA 2: TGACTGGAGTTCAGACGTGTGCTCTTCCGATCTCATGACCTGGTCCTGCCAGAAGTTTCCTTATCCAGTGCGTACTGAGCACTAGATAGC RNA: AAUUUCUACUCUUGUAGAUAGGAAACUUCUGGCAGGACC	-8.53 lnKA	-6.9 lnKA	-8.17 lnKA	-3.28 lnKA	-1.2 lnKA
GTGA (dsDNA) DNA 1: GCTATCTAGTGCTCAGTACGCACTGGTGAAGGAAACTTCTGGCAGGACCAGGTCATGAGATCGGAAGAGCACACGTCTGAACTCCAGTCA DNA 2: TGACTGGAGTTCAGACGTGTGCTCTTCCGATCTCATGACCTGGTCCTGCCAGAAGTTTCCTTCACCAGTGCGTACTGAGCACTAGATAGC RNA: AAUUUCUACUCUUGUAGAUAGGAAACUUCUGGCAGGACC	-7.93 lnKA	-8.87 lnKA	-7.67 lnKA	-5.45 lnKA	-3.14 lnKA
GGTA (dsDNA) DNA 1: GCTATCTAGTGCTCAGTACGCACTGGGTAAGGAAACTTCTGGCAGGACCAGGTCATGAGATCGGAAGAGCACACGTCTGAACTCCAGTCA DNA 2: TGACTGGAGTTCAGACGTGTGCTCTTCCGATCTCATGACCTGGTCCTGCCAGAAGTTTCCTTACCCAGTGCGTACTGAGCACTAGATAGC RNA: AAUUUCUACUCUUGUAGAUAGGAAACUUCUGGCAGGACC	-7.78 lnKA	-8.41 lnKA	-7.66 lnKA	-3.21 lnKA	-0.816 lnKA
GCTT (dsDNA) DNA 1: GCTATCTAGTGCTCAGTACGCACTGGCTTAGGAAACTTCTGGCAGGACCAGGTCATGAGATCGGAAGAGCACACGTCTGAACTCCAGTCA DNA 2: TGACTGGAGTTCAGACGTGTGCTCTTCCGATCTCATGACCTGGTCCTGCCAGAAGTTTCCTAAGCCAGTGCGTACTGAGCACTAGATAGC RNA: AAUUUCUACUCUUGUAGAUAGGAAACUUCUGGCAGGACC	-8.74 lnKA	-8.39 lnKA	-8.31 lnKA	-5.83 lnKA	-3.16 lnKA
GGTT (dsDNA) DNA 1: GCTATCTAGTGCTCAGTACGCACTGGGTTAGGAAACTTCTGGCAGGACCAGGTCATGAGATCGGAAGAGCACACGTCTGAACTCCAGTCA DNA 2: TGACTGGAGTTCAGACGTGTGCTCTTCCGATCTCATGACCTGGTCCTGCCAGAAGTTTCCTAACCCAGTGCGTACTGAGCACTAGATAGC RNA: AAUUUCUACUCUUGUAGAUAGGAAACUUCUGGCAGGACC	-8.59 lnKA	-8.64 lnKA	-8.19 lnKA	-5.45 lnKA	-2.7 lnKA
GCTA (dsDNA) DNA 1: GCTATCTAGTGCTCAGTACGCACTGGCTAAGGAAACTTCTGGCAGGACCAGGTCATGAGATCGGAAGAGCACACGTCTGAACTCCAGTCA DNA 2: TGACTGGAGTTCAGACGTGTGCTCTTCCGATCTCATGACCTGGTCCTGCCAGAAGTTTCCTTAGCCAGTGCGTACTGAGCACTAGATAGC RNA: AAUUUCUACUCUUGUAGAUAGGAAACUUCUGGCAGGACC	-6.83 lnKA	-5.69 lnKA	-7.23 lnKA	-4.92 lnKA	-1.62 lnKA
GCGA (dsDNA) DNA 1: GCTATCTAGTGCTCAGTACGCACTGGCGAAGGAAACTTCTGGCAGGACCAGGTCATGAGATCGGAAGAGCACACGTCTGAACTCCAGTCA DNA 2: TGACTGGAGTTCAGACGTGTGCTCTTCCGATCTCATGACCTGGTCCTGCCAGAAGTTTCCTTCGCCAGTGCGTACTGAGCACTAGATAGC RNA: AAUUUCUACUCUUGUAGAUAGGAAACUUCUGGCAGGACC	-8.91 lnKA		-8.63 lnKA	-5.81 lnKA	-3.46 lnKA
